# From PubChem BioAssay AID743398 (Broad Institute, 2014)
# The whole screen tested about 300,000 compounds, of which about 3,600 (1.2%) were called active. The full list was thinned out, with actives kept by preference. Unmarked numbers belong to inactive results. Rule as the data show it: active = activation above about 30% (passing the limit was not always enough); inconclusive = no clear call, values can overlap the other calls.
# Test: Wnt/beta-catenin pathway activators, primary screen, cell-based, plate reader, single point (AID 743398);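 also: 0% = neutral control wells and 100% = positive control wells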
# Settings: Wnt/beta-catenin reporter cell assay, activator, at 9.35 µM, stronger effect = higher value
row,Compound,activation
1,CN=c1scc(-c2cc(OC)ccc2OC)n1/N=C/c1c(C)[nH]c2ccccc12,68.5% (active)
2,COc1cc(N=Cc2c(O)c3ccccc3oc2=O)c(OC)cc1Cl,-0.517%
3,COc1ccc(NC(=O)c2sc(=O)n(Cc3ccc(S(=O)(=O)N(C)C)cc3)c2C)cc1,-1.18%
4,Cc1cc2nc(-c3ccc(F)cc3)c(Cc3ccsc3)n2c(C)c1Br,-0.642%
5,COc1cccc(NC(=O)CN(C)C(=O)CSC(=S)N2CCCC2)c1,0.702%
6,Cc1ccccc1S(=O)(=O)N1[C@@H](c2cccc(Cl)c2)C(C(=O)OC(C)(C)C)=CC[C@H]1c1ccc(Cl)cc1,-9.66%
7,Cc1ccc(C(=O)Nc2ccn(C)n2)cc1,55.8% (active)
8,CC(C)c1ccc(/C=C/C(=O)NCCCN2CCOCC2)cc1,-3.21%
9,CC[C@H](C)[C@H]1CNC(=O)C(=O)N1CC1CCN(CCc2ccc(OC)c(OC)c2)CC1,-3.36%
10,Cn1cnnc1SCC(=O)Nc1ccc(N2CCOCC2)cc1,-1.68%
11,COC(=O)c1ccc(CSc2nncn2N)cc1,-7.5%
12,O=C(c1cc(-c2ccccc2O)on1)N1CCCC1,57.5% (active)
13,Cc1ccc(Cc2c(-c3ccc(Cl)cc3)nc3c4ccccc4ccn23)cc1,-0.0465%
14,CCN(CC)CCN(C)C(c1ccnc2ccccc12)c1nnnn1-c1ccc2c(c1)OCCO2 (stereo unspecified),-2.38%
15,CCOC(=O)N1CCC(Nc2c(NCCCN3CCN(c4ccc(OC)cc4)CC3)c(=O)c2=O)CC1,33.6% (active)
16,CCn1nc(C(=O)OCC(=O)N2c3ccccc3CC2C)c2ccccc2c1=O (stereo unspecified),-0.818%
17,O=C(/C=C/c1ccccc1)Nc1nnc(SCC(=O)c2ccc3ccccc3c2)s1,-11.8%
18,O=C(NNC(=O)c1cc2c(s1)CCCC2)c1ccccc1,27.6%
19,CC(C)[C@@H](C)/C=C/[C@@H](C)[C@H]1CC[C@@H]2[C@]1(C)CCC1[C@]23C=C[C@]2(C[C@@H](O)CC[C@]12C)N(c1ccc([N+](=O)[O-])cn1)O3 (stereo partly specified),-14.5%
20,CCC(=O)N1Cc2cc(C(=O)NCc3cccc(F)c3)nc(-c3cccc(C4=CCCC4)c3)c2[C@H]1CCO,-0.49%
21,O=C(O)c1ccc2c(c1)C(=O)N(NC(=O)c1ccc(O)cc1)C2=O,-0.273%
22,Cn1nc(N)c2ncc(C(Cl)(Cl)Cl)nc21,-2.14%
23,CCNc1nc(NCC)nc(N/N=C/c2ccc(O)c(OC)c2)n1,-3.98%

row,Compound,activation
1,C=CCc1cccc2cc(C(=O)Nc3ccc(NC(C)=O)cc3)c(=O)oc12,39.5% (active)
2,CC1C(C)N(C(=O)CCl)c2ccccc2N1C(=O)CCl (stereo unspecified),-5.8%
3,O=S(=O)(Nc1ccc2nc(N3CCOCC3)sc2c1)c1ccccc1,29.3%
4,COCc1cc(N2CCN(C(=O)OC(C)(C)C)C[C@@H]2C)ccc1N1CCN(Cc2ccccc2)[C@H](C)C1,-6.08%
5,COC(=O)C1=C(C)N(Cc2cccc(C(F)(F)F)c2)C(=NCc2cccc(C(F)(F)F)c2)NC1c1ccccc1C(F)(F)F (stereo unspecified),-4.8%
6,Cc1cnc(NC(=O)c2ccccn2)s1,41.6% (active)
7,COCCNC(=S)N(C)[C@H]1C[C@H]2c3[nH]c4ccccc4c3CCN2C[C@H]1[C@H](C)O,-0.111%
8,OC(c1ccccc1)(c1ccccc1)C1CCN(CCCOc2ccccc2)CC1,-5.07%
9,C=CCNC(=O)/C=C/c1ccc(C(C)C)cc1,42.6% (active)
10,COC(=O)c1sc(-c2ccc(C(C)(C)C)cc2)cc1NC(=O)/C=C/C(=O)O,34.5% (active)
11,CCNC(=O)C1(C)CCCN1C(=O)c1ccc(N(C)C)cc1 (stereo unspecified),-4.12%
12,CCOC(=O)C1=C(C)NC(SC)=NC1c1ccccc1 (stereo unspecified),-2.32%
13,CCOC(=O)c1ccc(-c2ccc3ncnc(N(C)Cc4sccc4C)c3c2)o1,7.57%
14,COc1ccc(-c2cnc3c(c2)C(=O)N([C@H](C)CO)C[C@@H](C)[C@H](CN(C)Cc2ccccc2)O3)cc1,-0.613%
15,CCOC(=O)c1cccc(NC(=O)CN2C(=O)C3CC=CCC3C2=O)c1 (stereo unspecified),0.82%
16,CCc1ccccc1NC(=O)CSc1nnc([C@@H](NC(=O)OC(C)(C)C)C(C)CC)o1 (stereo partly specified),31.4% (active)
17,O=C(Nc1ccccc1N1CCOCC1)c1csc2c1CCCC2,3.53%
18,Brc1ccc(-c2noc(-c3ccccc3)n2)o1,43.9% (active)
19,CC(=O)NC(c1cccs1)c1cc(Br)c2cccnc2c1O (stereo unspecified),-2.66%
20,O=C(NCc1ccccc1)[C@H]1CCCN1C(=O)[C@@H]1CCCN1C(=O)c1ccc(Cl)cc1Cl,-5.01%
21,N#Cc1cccc(C(=O)NCC2CCN(C(=O)C(=O)c3cc4ccccc4o3)CC2)c1,-4.03%
22,O=S(=O)(NCc1ccccn1)c1ccc(Br)s1,-6.83%
23,COc1cccc(C(O)c2nc3ccccc3n2C)c1 (stereo unspecified),47.8% (active)

row,Compound,activation
1,COC(=O)[C@]12C[C@H](CC(=O)NCCCCc3ccccc3)C(=O)N(Cc3ccc4c(c3)OCO4)C1=C[C@H](C(C)(C)C)O[C@@H]2C,-8.78%
2,Cc1ccc(S(=O)(=O)N2[C@@H](Cc3ccccc3)CO[C@H]2CC(=O)OCc2ccccc2)cc1,-1.94%
3,COc1ccccc1N1CCN(/N=C/c2ccc(O)cc2O)CC1,37.4% (active)
4,C=CCOc1ccc(/C=C2/C(=O)ON=C2C)cc1OCC,-0.78%
5,COc1ccccc1-c1ccc([C@@H]2C[C@H]3[C@H](CON3C)CN2S(=O)(=O)c2cc(Cl)cc(Cl)c2)cc1,-3.43%
6,COc1ccc(-c2ccc3c(n2)CCCN3S(=O)(=O)c2ccc(C)cc2)cc1,-3.98%
7,Cc1ccc2nc(CN(C)C(=O)[C@@H](Cc3ccccc3)NC(=O)[C@H]3O[C@@H](n4ccc(=O)[nH]c4=O)[C@H](O)[C@@H]3O)[nH]c2c1,-3.23%
8,COCC1CCCCN1C(=O)c1cc(COc2ccc(C)c(C)c2)on1 (stereo unspecified),28.7%
9,CN(C)c1ccnc2sc(C(=O)c3ccccc3)c(N)c12,79.3% (active)
10,Cc1ccc(NC(=O)Nc2cccnc2)cc1,8.59%
11,COc1ccc(-c2[nH]ncc2CN(C)Cc2cccnc2)c(F)c1,8.31%
12,CCCN1C(=O)c2[nH]nc(-c3ccccc3)c2C1c1ccccc1 (stereo unspecified),0.123%
13,COc1cccc(CC(=O)N2CCN(C(=O)C(=O)c3cccc(C(F)(F)F)c3)CC2)c1,-3.95%
14,Cn1c(=O)c2cc(NC(=O)NCCc3cccs3)ccc2n1Cc1cccc(C(F)(F)F)c1,-1.78%
15,Cc1nonc1NC(=O)c1oc2ccccc2c1C,8.7%
16,Cc1nc(NC(=O)C2CCCCC2)sc1C,37.5% (active)
17,Cc1csc(NC(=O)c2ccc(C)s2)n1,43.1% (active)
18,C=CCc1c(C)nc2cc(-c3ccccc3)[nH]n2c1=O,45.5% (active)
19,COc1ccc(OCCC(=O)c2ccc(OC)cc2)cc1,-1.86%
20,COc1cccc(OCC(=O)Nc2ccccc2C(N)=O)c1,39.1% (active)
21,O=C(Nc1ccc(O)cc1)c1ccc(NC(=O)c2ccco2)cc1,9.09%
22,CO[C@@H]1CN(C)C(=O)c2cc(NC(=O)Nc3cc(F)ccc3F)ccc2OC[C@H](C)N(C(=O)c2ccccn2)C[C@@H]1C,-7.29%
23,CCN(CC)CCOc1ccc2c(c1)C(=NNC(=O)c1ccccn1)c1cc(OCCN(CC)CC)ccc1-2,54.2% (active)

row,Compound,activation
1,Cc1cc(C)nc(Nc2cc([N+](=O)[O-])ccc2C)n1,-0.166%
2,CCc1nc2c(OCCOc3ccccc3)cccn2c1N(C)C(=O)c1ccccc1F,-2.42%
3,COCc1cc(=O)n2[nH]c(C)c(-c3ccccc3)c2n1,47.6% (active)
4,COc1ccc(CCC(=O)c2ccc(OC)cc2)cc1,5.92%
5,COc1ccc2nc(N3CCN(C(=O)c4ccc([N+](=O)[O-])o4)CC3)sc2c1,2.35%
6,CC(C)c1cccc(-c2csc(C(O)c3ccccc3)n2)c1 (stereo unspecified),1.98%
7,Cc1sc2ncnc(N3CCC(C(=O)Nc4nc5ccc(Cl)cc5s4)CC3)c2c1C,38.3% (active)
8,O=C(NCc1ccccc1)[C@@H]1CCCN1C(=O)[C@H]1CCCN1C(=O)c1cccc(Cl)c1,3.03%
9,O=C(NS(=O)(=O)c1cccs1)[C@H]1O[C@@H](n2ccc(=O)[nH]c2=O)[C@H](O)[C@@H]1O,-2.42%
10,Cn1c(-c2ccc(C(F)(F)F)cc2)cc2onc(-c3ccccc3)c2c1=O,23.3%
11,CN(C)S(=O)(=O)c1cc(C(=O)Nc2ccn(C)n2)c(Cl)cc1Cl,1.22%
12,O=C(c1ccc(CS(=O)Cc2ccccc2Cl)o1)N1CCN(c2ccccc2)CC1 (stereo unspecified),-4.44%
13,CCOC(=O)C1CCCN(C(=O)c2cc(-c3cccs3)oc2C)CC1 (stereo unspecified),-1.53%
14,Cc1ccc(Cc2nc(-c3cccc(C)c3)no2)cc1,16.6%
15,CCOc1ccc2nc(NC(=O)c3cc([N+](=O)[O-])ccc3N3CCOCC3)sc2c1,-0.111%
16,Cc1nc(NC(=O)C23CCC(C)(C(=O)O2)C3(C)C)sc1C (stereo unspecified),-2.53%
17,COc1cc2ccccc2cc1C(=O)Nc1ccc(NC(=O)c2cccs2)cc1,-6.22%
18,O=C1NC[C@H](Cc2ccc(O)cc2)N(C[C@@H]2CCCN2C[C@H](Cc2ccccc2)N2C[C@H](Cc3ccccc3)N(CC3CCCCC3)C(=O)C2=O)C1=O,-2.18%
19,Clc1cccc2c1C1CC2CCN1Cc1ccccc1 (stereo unspecified),-2.22%
20,CN(C)c1ccc(C2Nc3ccccc3C(=O)N2NS(=O)(=O)c2ccccc2)cc1 (stereo unspecified),-0.625%
21,COC(=O)[C@]12CCCCC=C1N(Cc1ccc(Cl)cc1Cl)C(=O)[C@H](CC(=O)NCc1cccc3ccccc13)C2,-3.47%
22,COc1ccc(Cc2nc3ccc(C(=O)NCC4CCOCC4)cc3o2)cc1OC,7.09%
